# From PubChem BioAssay AID504850 (National Center for Advancing Translational Sciences (NCATS), 2011)
# Values joined by “and” are separate entries in the source; they are usually repeats but may differ in a detail not shown here. Identical values can stand only once. The whole screen tested about 2,300 compounds, of which about 1,200 (52%) were called active. About 34% were inconclusive and are not listed. The set was probably picked from earlier hits. This is one part of the list. A number with no mark means an inactive call. Calls follow the shape of the dose curve; as a rule, active = well fitted inhibition curve with a large enough effect; inconclusive = small, poorly fitted or top-dose-only effect, or effect the other way; inactive = no such curve, though single readings can be large or run the other way.
# Assay: Confirmation screen for delayed death inhibitors of the malarial parasite plastid, 48 hour incubation; also: nearly all actives have a fitted effect of over 65% in size
# Details: P. falciparum-infected erythrocytes, luciferase growth; series mostly up to 28.7 µM; activity change, negative = inhibition: at the top concentration
# From the text: The goal of this screen is to discover new antimalarial compounds that act by inhibiting the development of the apicoplast in the malarial parasite Plasmodium falciparum. The biochemical processes that make this organelle essential for erythrocytic stage parasites are not well understood. However, antibiotics, such as azithromycin and tetracycline, which target the apicoplast translational machinery, have a potent antimalarial effect. […] We have developed a cell-based assay that measures parasite growth based on the expression of an integrated copy of a firefly luciferase reporter. To detect small molecules that cause this "delayed death phenotype, erythrocytes infected with the luciferase-expressing parasites were incubated with compounds for either one or two generations, corresponding to 48 and 96 hours, respectively. Compounds that inhibit parasite growth in the second generation, but not the first, should be enriched in antimalarials that target the apicoplast. Growth inhibition is detected by a decrease in luciferase activity. MLPCN Grant: R21 NS059500 Assay Provider: David Fidock and Eric Ekland, Columbia University Keywords: NIH Roadmap, MLPCN, MLI, MLSMR, qHTS, NCGC, qHTS, malaria, luciferase, viability
# Four microliters of culture medium (RPMI 1640 with 0.5% w/v Albumax (GIBCO), 24 mM sodium bicarbonate and 10 ug/mL gentamycin) were dispensed by a Multi-drop Combi into white solid 1536-well plates (Grenier) and 23 nL compound was added by a pin tool. Four microliters of infected erythrocytes (2% hematocrit, 0.1% parasitemia final concentration) in culture medium were dispensed and the plates incubated for 48 hours at 37 C in 5% CO2. Two microliters of luciferase detection reagent was added and luminescence was detected by a ViewLux (PerkinElmer) reader.
# % is scaled to controls: 0 for no effect and ±100 for the full control effect; potency is read from the fitted curve at half-maximal effect.
Compound,Potency,"activity change, negative = inhibition [%]"
CN1CCc2cc3c(c4c2C1Cc1ccccc1-4)OCO3 (configuration not stated),0.562 µM (active),
O=C(/C=C/c1cccs1)c1cc(Cl)ccc1OC(=O)N1CCOCC1,14.1 µM (active),
Fc1ccc(C[n+]2c(-c3ccccc3)cc(-c3ccccc3)cc2-c2ccccc2)cc1,2.82 µM (active),
COC(=O)C1=C(c2ccccc2OCc2ccccc2)C[C@@H]2CC[C@H]1N2C(=O)NCCOc1ccc(OC)cc1,12.6 µM (active),
CN(C)[C@@H]1C(=O)C(C(N)=O)=C(O)[C@@]2(O)C(=O)C3=C(O)c4c(O)cccc4[C@@](C)(O)C3[C@H](O)C12 (some centres not stated),5.01 µM (active),
C[C@@H]1C[C@@H]2O[C@H]2/C=C\C=C\C(=O)Cc2c(Cl)c(O)cc(O)c2C(=O)O1,7.08 µM (active),
CC(C)c1oc(=O)cc2c1[C@@H](O)[C@H]1OC(=O)[C@@]3(C)CC[C@@H](O)[C@@]2(C)C13 (some centres not stated),8.91 µM (active),
C[C@H]1C[C@@H](C)C(=O)[C@@H]([C@H](O)CC2CC(=O)NC(=O)C2)C1,0.0794 µM (active),
C[C@]12CCC3C(CCC4=CC(O)CC[C@@]43/C=N/O)C1(O)CCC2C1=CC(=O)OC1 (some centres not stated),,-24
CCN1CCN(Cc2nc3ccc([N+](=O)[O-])cc3c(=O)n2-c2ccccc2F)CC1,,6.69
CC[n+]1c(-c2ccccc2)c2cc(N)ccc2c2ccc(N)cc21,1 µM (active),
C=C[C@H]1CN2CC[C@H]1C[C@@H]2[C@@H](O)c1ccnc2ccccc12,0.251 µM (active),
CCCNS(=O)(=O)c1ccc(OCC(=O)N2CCN(Cc3ccc4c(c3)OCO4)CC2)c(C)c1,12.6 µM (active),
O=c1oc2ccccc2c(O)c1[C@H]1c2ccc(O)cc2Oc2c1c(=O)oc1ccccc21,,-10
O=C(CCl)Nc1nccs1,5.01 µM (active),
C[n+]1c(-c2ccccc2)cc(-c2ccc(Cl)cc2)cc1-c1ccccc1,2 µM (active),
CN(C)c1ccc(C(=O)N/N=C/C23CC[C@@H](O)CC2(O)CC[C@@H]2[C@@H]3CCC3(C)C(C4=CC(=O)OC4)CCC23O)cc1 (some centres not stated),12.6 µM (active),
Cn1c(=O)oc2cc(NC(=O)CCl)ccc21,0.794 µM (active),
CC(=O)N1CC(=O)Nc2ccc(Cl)cc2C1c1ccccc1 (configuration not stated),,-10.3
Cn1c(O)c(C=NC2C(=O)C3(C)CCC2C3(C)C)c(=O)n(C)c1=O (configuration not stated),,-0.717
O=[N+]([O-])c1cccc2c([As](=O)(O)O)cccc12,3.55 µM (active),

Compound,Potency,"activity change, negative = inhibition [%]"
C=C1C(O)[C@@H]2O[C@]3(CC[C@H](/C=C/C(C)[C@@H]4CC(C)=CC5(O[C@H](C[C@@](C)(O)C(=O)O)CCC5O)O4)O3)CC[C@H]2O[C@@H]1C(O)CC(C)[C@H]1OC2(CCCCO2)CCC1C (some centres not stated),0.0891 µM (active),
CC[C@H]1CN2CCc3cc(OC)c(OC)cc3[C@H]2C[C@@H]1C[C@@H]1NCCc2cc(OC)c(OC)cc21,0.562 µM (active),
CC(C)c1ccc(N2C(=O)NC(=O)/C(=C\C=C\c3ccco3)C2=O)cc1,,-10.9
CCOc1cc2c(cc1OCC)-n1cccc1C(c1ccccc1F)NC2 (configuration not stated),10 µM (active),
C=C1C(=O)O[C@H]2C[C@@H](C)[C@@H]3C=CC(=O)[C@@]3(C)C[C@H]12,2 µM (active),
CN1C2CCC1/C(=C/c1ccccn1)C(=O)/C2=C\c1ccccn1,0.251 µM (active),
Cn1cc([N+](=O)[O-])c(C(=O)Nc2ccc3c(C(F)(F)F)cc(=O)oc3c2)n1,,15.8
O=C1NC(=O)N(c2ccccc2)C(=O)/C1=C/C=C/c1ccco1,,-14.3
COc1ccc(Cn2c(N)c(C(=O)NCc3ccco3)c3nc4ccccc4nc32)cc1,3.98 µM (active),
CC[C@H]1CN2CCc3cc(OC)c(OC)cc3[C@@H]2C[C@@H]1C[C@H]1NCCc2cc(OC)c(OC)cc21,0.316 µM (active),
Clc1ccccc1CN1CCNCC1,,-9.24
CCN(CC)Cc1cc(Nc2ccnc3cc(Cl)ccc23)ccc1O,79.4 nM (active) and 22.4 nM (active),
CCCCCCn1c(=O)c(C(=O)Nc2ncccc2O)c(O)c2ccccc21,,-9.27
CCOP(=O)(OCC)C(O)c1ccc(OC)cc1OC (configuration not stated),,-11.5
Cc1ccc(C(C)C)c(OCC(=O)N2CCN(Cc3nc4cc([N+](=O)[O-])ccc4n3C)CC2)c1,,-9.32
Oc1ccc(-[n+]2c(-c3ccccc3)cc(-c3ccccc3)cc2-c2ccccc2)cc1,0.708 µM (active),
CN1C[C@H](C(=O)N[C@]2(C)O[C@@]3(O)[C@@H]4CCCN4C(=O)[C@H](Cc4ccccc4)N3C2=O)C[C@@H]2c3cccc4[nH]cc(c34)C[C@H]21,2.82 µM (active),
COc1cc(C(=O)N/N=C/C23CC[C@@H](O)CC2(O)CC[C@@H]2[C@@H]3CCC3(C)C(C4=CC(=O)OC4)CCC23O)ccc1O (some centres not stated),,-13.3
CC(C)CCOP(N)(=O)Oc1ccccc1 (configuration not stated),4.47 µM (active),
Cc1cc2ccccn2c1C(C[N+](=O)[O-])c1c(F)cccc1Cl (configuration not stated),12.6 µM (active),
O=C1/C(=C/c2ccccc2)C[C@@]2(O)[C@H]3Cc4ccc(O)c5c4[C@@]2(CCN3CC2CC2)C1O5 (some centres not stated),5.01 µM (active),

Compound,Potency,"activity change, negative = inhibition [%]"
C[C@@H]1CC[C@H]2[C@@H](C)C(=O)O[C@@H]3O[C@@]4(C)CC[C@@H]1[C@]32OO4,0.0794 µM (active),
CCC(C(=O)N1CCC2(CC1)OCCO2)n1c2ccccc2c2nc(=O)cc(C)n21 (configuration not stated),11.2 µM (active),
O=[N+]([O-])c1ccc(NC2CCCC2)c2ccncc12,,-2.56
CCn1c(=O)oc2cc(NC(=O)CCl)ccc21,2.24 µM (active),
COc1ccc(-c2cc(-c3ccccc3)[n+](C)c(-c3ccccc3)c2)cc1,3.16 µM (active),
COC(=O)C1=C(c2ccc(F)cc2OCc2ccccc2)C[C@@H]2CC[C@H]1N2C(=O)NCc1ccccc1Br,1.78 µM (active),
C=C1C(=O)O[C@@H]2C[C@@H](C)[C@@H]3C=CC(=O)[C@@]3(C)[C@@H](O)[C@H]12,1.58 µM (active),
CCCCN=C[C@]12CCC(O)CC1(O)CCC1[C@@H]2CC[C@]2(C)[C@H](C3C=CC(=O)O3)CCC12O (some centres not stated),,-20.3
C=C1C(=O)O[C@@H]2C[C@@H](C)[C@@H]3C=CC(=O)[C@@]3(C)[C@@H](OC(=O)CC(=O)O[C@H]3[C@@H]4C(=C)C(=O)O[C@@H]4C[C@@H](C)[C@@H]4C=CC(=O)[C@]43C)[C@H]12,0.398 µM (active),
COC(=O)c1nc(-c2ccc3c(n2)C(=O)C(N)=C(OC)C3=O)c(N)c(-c2ccc(OC)c(OC)c2O)c1C,0.562 µM (active),
O=C(NC1CC2CCCC(C1)N2)c1ccccc1 (configuration not stated),10 µM (active),
C=CCn1c(O)c(N=Nc2c(C)n(C)n(-c3ccccc3)c2=O)c(=O)[nH]c1=S,11.2 µM (active),
CC[C@H]1CN2CCc3cc(OC)c(OC)cc3C2C[C@@H]1C[C@H]1NCCc2cc(OC)c(OC)cc21 (some centres not stated),0.0501 µM (active),
Cc1ccc(N2C(=O)NC(=O)/C(=C\C=C\c3ccco3)C2=O)cc1,,-20.3
COc1ccc(C(=O)N/N=C/C23CC[C@@H](O)CC2(O)CC[C@@H]2[C@@H]3CCC3(C)C(C4=CC(=O)OC4)CCC23O)cc1 (some centres not stated),,-16
C[C@@H]1O[C@@H](O[C@H]2C[C@@H](O)[C@]3(CO)[C@@H]4C(CC[C@]3(O)C2)[C@@]2(O)CC[C@H](C3COC(=O)C3)[C@@]2(C)C[C@H]4O)[C@H](O)[C@H](O)[C@H]1O (some centres not stated),,-14.7
C[C@@H]1C[C@@H]([C@H](O)CC2CC(=O)NC(=O)C2)C(=O)[C@@H](C)C1,0.891 µM (active),
C[n+]1c2cc(N)ccc2cc2ccc(N)cc21,1 µM (active),
CCOC(=O)COc1ccc2c(c1)c(C(C)=O)c(C)n2Cc1ccccc1,,-25.7
C[C@@H]1CC[C@H]2[C@@H](C)C(=O)O[C@@H]3OC4(C)CC[C@@H]1C32OO4 (some centres not stated),0.0447 µM (active),
